GCN5L2 inh: inhibitors of human GCN5L2 histone acetyltransferase. Potency, µM (highest dose often 58.9 µM), most hits filed as inhibitors. 0.21% of 390,000 active. AID 504327. GCN5L2 HAT assay, ThioGlo1 CoA-SH fluorescence. Q92830
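Enzyme at 20nM final was mixed with library compounds for 15 min at room temperature. Peptide H3(1-25) at 75uM, acetyl-CoA at 70uM and ThioGlo1 at 50uM were then added. Plates were read immediately and after 20 min (Ex340nm/Em540nm).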
GLS inhibitor: glutaminase GLS (human) inhibition; O94925; GLS enzymatic activity, qHTS titration; Potency, µM (doses to about 45.5 µM), hits mostly inhibitors; 0.21% of 410,000 active
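hKGA in 45 mM KH2PO4 pH 8.2, 0.02% Tween-20 with pin-transferred compounds; 1 mM L-glutamine (stock) plus glutamate oxidase/HRP/Amplex Red coupling added. Fluorescence read initially and after 30 min at RT.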
Pol kappa inh-1: DNA polymerase kappa (human) inhibition; Potency, µM (series often up to 107 µM), actives largely listed as inhibitors; Q9UBT6; purified Pol kappa, fluorescent DNA synthesis assay, 10 min; 0.53% of 400,000 active
Target sequence (Q9UBT6 whole entry, looked up): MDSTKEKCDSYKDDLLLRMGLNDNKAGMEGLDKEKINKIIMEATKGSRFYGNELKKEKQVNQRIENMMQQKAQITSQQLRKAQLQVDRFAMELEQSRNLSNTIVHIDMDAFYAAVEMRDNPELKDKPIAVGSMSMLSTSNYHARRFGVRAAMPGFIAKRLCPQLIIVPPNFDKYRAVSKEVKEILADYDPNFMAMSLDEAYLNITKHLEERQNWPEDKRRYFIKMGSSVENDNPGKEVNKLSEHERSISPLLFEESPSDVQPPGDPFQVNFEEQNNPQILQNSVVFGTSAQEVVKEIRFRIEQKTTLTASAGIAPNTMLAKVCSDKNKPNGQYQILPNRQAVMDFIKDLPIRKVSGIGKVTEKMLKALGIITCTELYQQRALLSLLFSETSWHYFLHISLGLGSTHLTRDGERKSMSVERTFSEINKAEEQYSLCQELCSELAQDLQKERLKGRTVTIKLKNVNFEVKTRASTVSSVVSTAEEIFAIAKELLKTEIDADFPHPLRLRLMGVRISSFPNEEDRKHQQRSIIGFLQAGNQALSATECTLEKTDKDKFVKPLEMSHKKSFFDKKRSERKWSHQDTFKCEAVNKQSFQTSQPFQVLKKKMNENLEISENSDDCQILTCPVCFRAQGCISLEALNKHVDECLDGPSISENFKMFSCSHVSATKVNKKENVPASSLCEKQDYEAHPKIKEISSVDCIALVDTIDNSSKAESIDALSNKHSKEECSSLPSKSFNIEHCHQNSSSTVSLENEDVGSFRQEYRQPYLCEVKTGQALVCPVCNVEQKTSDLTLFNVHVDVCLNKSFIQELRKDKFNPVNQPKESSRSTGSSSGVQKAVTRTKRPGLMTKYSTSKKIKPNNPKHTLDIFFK
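10 nM Pol kappa was preincubated with compounds for 15 min at room temperature. Reaction started with 50 nM (final) substrate. Fluorescence read kinetically at 0 and 10 min.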
Pol iota inh: DNA polymerase iota (human) inhibition. Q9UNA4. Pol iota fluorescent replication assay, 10 min. Potency, µM (doses to about 115 µM), actives largely listed as inhibitors. 1% of 390,000 active. AID 588590
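Pol iota at 10 nM preincubated 15 min with compounds at room temperature; reaction started with fluorescent substrate, 50 nM final. Fluorescence read kinetically at 0 and 10 min; buffer-only wells as negative control.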
Pol eta inh-1: inhibitors of human DNA polymerase eta; Q9Y253; recombinant Pol eta, fluorescent DNA replication assay; Potency, µM (titrated, usually from 114 µM), usual class: inhibitors; 1.2% of 390,000 active
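Fluorescent replication assay: 50 nM final substrate added after a 15 min room-temperature compound preincubation with 10 nM enzyme. Signal taken at 0 min and again at 10 min.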
POLB inh: DNA polymerase beta (human) inhibition; AID 485314; Pol beta primer extension/strand displacement, fluorescence kinetic; Potency, µM (series often up to 114 µM), hits mostly inhibitors; 1.3% of 340,000 active; P06746
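Enzyme-only controls used 10 nM Pol beta; buffer lacking enzyme served as negative control. Compound preincubated 15 min, then 50 nM substrate added; 0 and 10 min reads at room temperature.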
TbPGK inh: validation of Trypanosoma brucei phosphoglycerate kinase inhibitors; shares compounds with Pol kappa inh-1; TbPGK coupled GAPDH assay, Kinase-Glo luminescence; Potency, µM (highest dose often 57.5 µM), usual class: inhibitors; 79% of 500 active; further: nearly all actives have a fitted effect of over 65% in size
Pol iota confirm: Human Pol iota inhibitor confirmatory assay | Pol iota primer extension, TAMRA/BHQ fluorescence | AID 720496 | 77% of 1,500 active | shares compounds with Pol kappa inh-1 | Potency, µM, usual class: inhibitors
GALK confirm: galactokinase (human) inhibition, confirmation; shares compounds with Pol eta inh-1; purified GALK, Kinase-Glo ATP depletion luminescence; Potency, µM (doses to about 115 µM), actives largely listed as inhibitors; 70% of 150 active; AID 2015
GALK redox cs: generates H2O2 by redox cycling, flagging GALK artifacts. shares compounds with Pol eta inh-1. Phenol red-HRP H2O2 redox cycling, absorbance 600 nm. Potency, µM (highest dose often 115 µM), actives largely listed as inhibitors. 40% of 150 active. AID 2035
HEK293 viability: HEK-293 cytotoxicity, GALK inhibitor secondary | shares compounds with Pol eta inh-1 | HEK-293 viability, ATP luminescence (CellTiter-Glo), 24/48 h | Potency, µM (doses to about 46.1 µM), hits mostly inhibitors | 10% of 170 active
Pol kappa inh-2: confirmation of human DNA polymerase kappa inhibitors; shares compounds with Pol eta inh-1; purified Pol-kappa, fluorescent strand-displacement substrate; Potency, µM, actives largely listed as inhibitors; 76% of 920 active
Pol eta inh-2: Pol eta (human) inhibition, cherry-pick confirmation | shares compounds with Pol eta inh-1 | 64% of 2,600 active | Pol eta primer extension, TAMRA/BHQ fluorescence, 10 min | Potency, µM, usual class: inhibitors
A number is an active result; - = inactive; ? = inconclusive; . = no result shown; [ ] = dose if it differs, or a comment. Rows were chosen to be rich in hits. Some 2.4% of all compounds tested hit in one or more screens of this group. The call rests on the fitted dose curve; in most records, active means well fitted curve in the direction sought with a large enough effect; inconclusive means small, poorly fitted or top-dose-only effect, or another doubt; inactive means no such curve, though single readings can be large; an effect the other way counts as inactive or inconclusive.

SMILES | GCN5L2 inh | GLS inhibitor | Pol kappa inh-1 | Pol iota inh | Pol eta inh-1 | POLB inh | Pol iota confirm | Pol eta inh-2 | others
O=C(O)CCNc1ccc(NCCC(=O)O)c2c1C(=O)c1ccccc1C2=O | - | ? | 22µM | 13µM | 4.5µM | 13µM | 19 | 11 | TbPGK inh=16µM
COc1ccc2c(c1)c(=O)oc1cc(OCC(=O)NC3CCCCC3)ccc12 | - | ? | ? | 25µM | 79µM | 22µM | ? | 67 | Pol kappa inh-2=?
Cc1ccc(C)c(N2CCN(S(=O)(=O)c3ccc4c(c3)CCN4C(=O)CCC(=O)O)CC2)c1 | - | - | - | - | - | - | . | .
N/C(=N\OC(=O)c1ccc(Cl)cc1)c1ccccn1 | - | - | - | - | - | - | . | . | TbPGK inh=15µM
Cc1cccc2sc(NC(=O)C3CCN(S(=O)(=O)c4cc([N+](=O)[O-])ccc4Cl)CC3)nc12 | - | ? | 79µM | 25µM | 11µM | ? | ? | 76
CC[N+]1(CC(=O)c2ccc(Cl)cc2)CCCCC1 | . | . | - | - | . | . | . | .
COCCCCOc1cc2nc(N3CCCN(C)CC3)nc(NC3CCN(C)CC3)c2cc1OC | . | . | - | - | . | . | . | .
C(=C\c1ccnc2ccccc12)/c1ccc(N2CCNCC2)cc1 | . | . | - | - | . | . | . | .
O=C(NCc1ccco1)c1ccc([N+](=O)[O-])o1 | - | - | ? | 10µM | 40µM | 13µM | 42 | 54
COc1cc(OC)cc(C(=O)O/N=C(\N)c2ccccn2)c1 | - | - | - | - | - | - | . | .
Brc1ccc[n+](CCc2ccccc2)c1 | . | . | - | - | . | . | . | .
N#Cc1c(N2CCCC2)nc(N)c2c(N)nc(N3CCCC3)cc12 | - | - | - | 2.5µM | 2.8µM | ? | 38 | 60 | GALK confirm=2.1µM;GALK redox cs=1.9µM;HEK293 viability=-
O=C(O)c1ccc(COc2ccc3c4c(c(=O)oc3c2)CCC4)o1 | - | 13µM | ? | ? | 7.9µM | 35µM | . | 27 | TbPGK inh=18µM
CN(C)c1ccc(/C=C2\C=Cc3ccccc32)c(F)c1 | . | . | - | ? | . | . | . | .
O=C(c1cc([N+](=O)[O-])ccc1Cl)N1CCN(c2ccccc2)CC1 | - | - | - | - | - | - | . | .
NC(=O)Cn1c(=O)n(Cc2ccco2)c(=O)c2c3c(sc21)CCCCC3 | - | - | 25µM | ? | 40µM | 10µM | ? | ?
COc1ccc(OCC(=O)Nc2ccc3c(c2)nc(CCN2CCOCC2)n3C)cc1 | - | - | - | - | - | - | . | .
C[C@H]1[C@@H](O)[C@@H](C)\C=C/C=C\C=C/C=C\C=C/C=C\C=C/[C@@H](O[C@H]2O[C@@H](C)[C@@H](O)[C@@H](N)[C@@H]2O)C[C@@H]2O[C@](O)(C[C@@H](O)C[C@@H](O)[C@@H](O)CC[C@@H](O)C[C@@H](O)CC(=O)O[C@H]1C)C[C@@H](O)[C@H]2C(=O)O (stereo in doubt) | - | . | -[12 µM] | . | . | . | . | .
O=C(O)c1ccc(-n2cccc2/C=C2\SC(=O)N(Cc3ccc(Cl)cc3)C2=O)cc1 | . | . | . | . | . | . | 42 | 15
COc1cccc(NS(=O)(=O)c2ccc3c(c2)C2C=CCC2C(c2ccc(C(=O)O)cc2)N3)c1 (stereo not given) | ? | ? | 16µM | 20µM | 3.2µM | ? | 38 | 27
COC(=O)c1cccc(Nc2c(-c3ccc(SC)cc3)nc3nc[nH]n23)c1 | - | - | - | - | - | - | . | .
CCCCn1c(NS(=O)(=O)c2ccccc2)c(S(=O)(=O)c2ccc(C)cc2)c2nc3ccccc3nc21 | ? | - | - | 7.9µM | 45µM | - | ? | ?
O=C(NC1CC1)C1CCN(S(=O)(=O)c2cc([N+](=O)[O-])ccc2Cl)CC1 | ? | - | 50µM | 10µM | 13µM | . | 30 | ? | Pol kappa inh-2=19
Cc1ccc(/C=N/N2CCCCC2)o1 | ? | - | - | - | - | - | . | . | TbPGK inh=-
Cc1cc(Cl)ccc1N=C1N=C(N)c2ccccc21 | - | - | - | - | - | - | . | .
SMILES | GCN5L2 inh | GLS inhibitor | Pol kappa inh-1 | Pol iota inh | Pol eta inh-1 | POLB inh | Pol iota confirm | Pol eta inh-2 | others
O=c1cc2oc3cc(O)c(O)cc3c(-c3ccccc3O)c-2cc1O | ? | - | 4.5µM | - | ? | 40µM | . | . | TbPGK inh=1.2µM
Cc1ccc(C(=O)OCC(=O)c2ccc(CC(=O)N3CCOCC3)s2)c(C)c1 | ? | - | 18µM | 13µM | 16µM | . | 42 | ? | Pol kappa inh-2=38
CCN(Cc1ccccc1)S(=O)(=O)c1ccc(F)c(C(=O)Nc2ccc(C(C)C)cc2)c1 | - | - | - | - | - | - | . | .
COCCOC(=O)c1[nH]c2c(c1C)C(=O)CC(c1ccco1)C2 (stereo not given) | - | - | 22µM | - | 13µM | 11µM | 42 | 38
COc1cc2c(NC3CCN(C)CC3)nc(N3CCCN(C)CC3)nc2cc1OCCN(C)CCN(C)C | . | . | - | - | . | . | . | .
O=C(O)c1ccc(-n2cccc2/C=C2\SC(=O)N(Cc3cccc(Cl)c3)C2=O)cc1 | . | . | . | . | . | . | ? | 30
CC(=O)c1ccc(OCc2cn(CC(=O)c3ccc(O)cc3)nn2)cc1 | . | - | - | ? | - | . | . | .
O=C(O)COc1ccccc1/C=N/NC(=O)/C(=C\c1ccc2c(c1)OCO2)NC(=O)c1ccccc1 | - | - | - | ? | ? | - | 42 | ?
Cc1cc(NC(=O)Cc2cccs2)no1 | - | ? | 22µM | 7.9µM | 22µM | 8.9µM | 15 | 19
O=C(CSc1ccc(Cl)cc1)Nc1cccc(-c2nc3ccccc3[nH]2)c1 | - | - | - | ? | ? | - | . | .
O=C(O)c1ccc(/C=N/NC(=O)c2ccc(CN3c4cccc5cccc(c45)S3(=O)=O)cc2)cc1 | - | - | ? | 25µM | 22µM | ? | ? | 60
O=C(O)c1ccc2nc(-c3ccco3)c(-c3ccco3)nc2c1 | - | 7.1µM | 22µM | ? | 3.5µM | 3.5µM | 4.7 | 3.8
O=C1Nc2c(Cl)cc(Cl)cc2C1=O | . | - | ? | ? | ? | . | . | ?
O=c1cc(O)c2c([nH]1)CCC2 | . | . | - | - | . | . | . | .
